Test results reported in PubChem BioAssay.
This is one part of the list. Calls of active or inactive are those of the source.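 The calls were made as follows, unless noted: active = over 150 percent of DMSO response; inconclusive = yeast strain measured with under 70 events; inactive = the rest.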

Legend:
[1] = inhibitors of CD8+ T cell-vesicle binding, pilot screen, LFA-1/ICAM-1 modulator project, MLPCN validation set, flow cytometry (AID 2523;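 active = response below a set limit, under 55% cells CD8-positive and vesicle-bound, and CD8 cells' 90th-percentile brightness under 279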;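 as to vesicle binding response: mean PE anti-B7-1 fluorescence of CD8+ cells relative to row control; 100% = QL9-loaded vesicles with DMSO vehicle in the same plate row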); conditions: 2C mouse CD8+ T cells, at 7 µM, stronger effect = lower value; double positive events: measured here: CD8+/vesicle+ event percentage
[2] = target: Integrin beta-1 (Homo sapiens) + Integrin alpha-4 (Homo sapiens) (UniProt P13612+P05556); experiment: inhibition of HUTS-21 binding to VLA-4, pilot screen, VLA-4 allosteric modulator project, U937 cells, HUTS-21 mAb, flow cytometry, validation set (AID 2674;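 active = inhibition above 50%, about 3 SD of the validation set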;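 also: antibody binding induced by the VLA-4 ligand LDV present at three times its Kd; 0% = LDV ligand with antibody and no compound and 100% = antibody without LDV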); conditions: HUTS-21 LIBS mAb binding, at 6.7 µM, stronger effect = higher value, binding induced by LDV ligand
Chain of Integrin beta-1 (Homo sapiens) + Integrin alpha-4 (Homo sapiens) (P05556 whole entry, looked up): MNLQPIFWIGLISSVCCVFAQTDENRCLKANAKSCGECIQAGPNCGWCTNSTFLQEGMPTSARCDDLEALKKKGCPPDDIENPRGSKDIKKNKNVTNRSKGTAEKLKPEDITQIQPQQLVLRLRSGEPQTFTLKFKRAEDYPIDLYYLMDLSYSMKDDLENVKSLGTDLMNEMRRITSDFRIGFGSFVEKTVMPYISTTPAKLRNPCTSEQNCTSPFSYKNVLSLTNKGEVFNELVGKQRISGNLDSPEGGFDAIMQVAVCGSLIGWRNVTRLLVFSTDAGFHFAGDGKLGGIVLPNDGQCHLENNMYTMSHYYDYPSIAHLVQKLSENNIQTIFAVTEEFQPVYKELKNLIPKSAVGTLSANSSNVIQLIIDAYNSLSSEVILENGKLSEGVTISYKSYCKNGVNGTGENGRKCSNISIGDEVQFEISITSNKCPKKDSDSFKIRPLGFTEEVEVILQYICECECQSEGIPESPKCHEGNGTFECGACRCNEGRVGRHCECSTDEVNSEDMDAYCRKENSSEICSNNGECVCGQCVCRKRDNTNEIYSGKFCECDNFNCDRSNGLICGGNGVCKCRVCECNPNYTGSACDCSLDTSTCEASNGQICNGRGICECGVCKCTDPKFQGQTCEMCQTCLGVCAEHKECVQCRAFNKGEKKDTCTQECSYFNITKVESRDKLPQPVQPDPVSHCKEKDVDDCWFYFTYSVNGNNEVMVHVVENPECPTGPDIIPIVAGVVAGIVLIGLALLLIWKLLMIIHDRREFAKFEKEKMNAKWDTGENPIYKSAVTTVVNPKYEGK
Chain of Integrin beta-1 (Homo sapiens) + Integrin alpha-4 (Homo sapiens) (P13612 whole entry, looked up): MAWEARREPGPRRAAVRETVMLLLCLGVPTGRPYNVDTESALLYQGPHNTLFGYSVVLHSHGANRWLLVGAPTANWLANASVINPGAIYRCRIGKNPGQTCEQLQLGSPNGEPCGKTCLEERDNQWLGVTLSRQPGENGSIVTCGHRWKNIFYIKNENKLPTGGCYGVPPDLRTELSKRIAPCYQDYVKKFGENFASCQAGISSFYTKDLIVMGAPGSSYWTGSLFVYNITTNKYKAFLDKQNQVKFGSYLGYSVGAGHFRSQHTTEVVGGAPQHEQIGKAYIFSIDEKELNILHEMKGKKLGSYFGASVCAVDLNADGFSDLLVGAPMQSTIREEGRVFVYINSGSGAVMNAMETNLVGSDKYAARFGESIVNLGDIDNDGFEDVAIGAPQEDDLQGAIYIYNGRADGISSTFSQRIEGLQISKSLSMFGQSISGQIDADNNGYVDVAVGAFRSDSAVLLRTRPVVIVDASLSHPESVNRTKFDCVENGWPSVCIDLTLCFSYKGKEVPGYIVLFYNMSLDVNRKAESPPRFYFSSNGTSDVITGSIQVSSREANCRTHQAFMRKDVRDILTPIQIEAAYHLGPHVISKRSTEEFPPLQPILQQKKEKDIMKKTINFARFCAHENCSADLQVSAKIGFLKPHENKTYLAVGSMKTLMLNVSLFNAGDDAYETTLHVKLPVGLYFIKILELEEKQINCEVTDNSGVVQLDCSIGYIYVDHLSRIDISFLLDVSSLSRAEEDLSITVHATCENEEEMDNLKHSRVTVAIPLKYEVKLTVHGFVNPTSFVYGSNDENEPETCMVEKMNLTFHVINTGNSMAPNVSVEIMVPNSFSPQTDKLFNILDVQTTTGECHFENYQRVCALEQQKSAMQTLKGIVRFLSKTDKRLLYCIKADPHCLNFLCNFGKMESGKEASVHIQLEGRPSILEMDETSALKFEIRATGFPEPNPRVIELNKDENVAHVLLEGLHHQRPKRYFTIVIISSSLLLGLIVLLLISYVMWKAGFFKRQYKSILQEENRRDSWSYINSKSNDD

[3] = superoxide lowering in aged yeast cells, pilot screen, validation compound set (AID 2706;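 active = superoxide response below 65% of plate, a cut near 3 SD across the whole screen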;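 also: yeast exposed to compound for one week at 30 degrees C before staining; 100% = mean of all compound wells on the same plate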); conditions: S. cerevisiae aging, superoxide DHE fluorescence; at 10 µM, stronger effect = lower value
[4] = target: Beta-adrenergic receptor kinase 1 (Homo sapiens) (UniProt P25098); experiment: GRK2 binders displacing RNA aptamer, biochemical, validation, human GRK2, bead flow cytometry (AID 488806;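 active = aptamer binding inhibition above 30%, about 3 SD of noise from non-fluorescent compounds; inactive = inhibition at or below 30%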); conditions: bead-bound GRK2, FAM-aptamer displacement, at 10 µM, stronger effect = higher value
Chain of Beta-adrenergic receptor kinase 1 (Homo sapiens) (P25098 whole entry, looked up): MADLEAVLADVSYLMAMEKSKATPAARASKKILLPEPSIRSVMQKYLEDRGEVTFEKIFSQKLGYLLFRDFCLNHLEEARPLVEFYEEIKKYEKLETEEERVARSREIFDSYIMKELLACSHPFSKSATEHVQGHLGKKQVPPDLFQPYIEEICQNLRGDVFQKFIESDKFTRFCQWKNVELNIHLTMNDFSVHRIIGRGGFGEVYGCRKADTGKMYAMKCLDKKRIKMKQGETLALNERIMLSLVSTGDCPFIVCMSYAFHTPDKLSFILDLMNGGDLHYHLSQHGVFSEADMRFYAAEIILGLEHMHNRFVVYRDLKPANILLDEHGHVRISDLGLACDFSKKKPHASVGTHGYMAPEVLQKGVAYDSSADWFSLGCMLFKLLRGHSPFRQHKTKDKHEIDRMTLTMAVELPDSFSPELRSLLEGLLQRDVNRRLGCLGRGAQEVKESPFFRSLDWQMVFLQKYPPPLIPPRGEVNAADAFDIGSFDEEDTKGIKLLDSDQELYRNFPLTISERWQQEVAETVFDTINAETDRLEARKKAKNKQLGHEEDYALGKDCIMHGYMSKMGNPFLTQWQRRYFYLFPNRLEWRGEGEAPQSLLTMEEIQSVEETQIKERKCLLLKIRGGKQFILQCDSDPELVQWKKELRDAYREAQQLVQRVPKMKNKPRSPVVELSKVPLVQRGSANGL

[5] = target: AP-2 complex subunit beta (Homo sapiens) (UniProt P63010); experiment: inhibitors of arrestin peptide binding to AP2, pilot screen, biochemical, validation set, GST-AP2 beads, flow cytometry (AID 504541;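 active = inhibition above 54%, about 3 SD of non-fluorescent compounds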;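 also: AP2 carries R879A mutation and is captured from E. coli lysate; bead-bound FITC arrestin peptide fluorescence measuring arrestin peptide binding to AP2; 0% = DMSO wells and 100% = excess unlabeled arrestin peptide control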); conditions: FITC arrestin peptide, at 10 µM, stronger effect = higher value, AP2 beta2 appendage fragment, R879A mutant
Chain of AP-2 complex subunit beta (Homo sapiens) (P63010 whole entry, looked up, the tested form may be a part, one chain of several): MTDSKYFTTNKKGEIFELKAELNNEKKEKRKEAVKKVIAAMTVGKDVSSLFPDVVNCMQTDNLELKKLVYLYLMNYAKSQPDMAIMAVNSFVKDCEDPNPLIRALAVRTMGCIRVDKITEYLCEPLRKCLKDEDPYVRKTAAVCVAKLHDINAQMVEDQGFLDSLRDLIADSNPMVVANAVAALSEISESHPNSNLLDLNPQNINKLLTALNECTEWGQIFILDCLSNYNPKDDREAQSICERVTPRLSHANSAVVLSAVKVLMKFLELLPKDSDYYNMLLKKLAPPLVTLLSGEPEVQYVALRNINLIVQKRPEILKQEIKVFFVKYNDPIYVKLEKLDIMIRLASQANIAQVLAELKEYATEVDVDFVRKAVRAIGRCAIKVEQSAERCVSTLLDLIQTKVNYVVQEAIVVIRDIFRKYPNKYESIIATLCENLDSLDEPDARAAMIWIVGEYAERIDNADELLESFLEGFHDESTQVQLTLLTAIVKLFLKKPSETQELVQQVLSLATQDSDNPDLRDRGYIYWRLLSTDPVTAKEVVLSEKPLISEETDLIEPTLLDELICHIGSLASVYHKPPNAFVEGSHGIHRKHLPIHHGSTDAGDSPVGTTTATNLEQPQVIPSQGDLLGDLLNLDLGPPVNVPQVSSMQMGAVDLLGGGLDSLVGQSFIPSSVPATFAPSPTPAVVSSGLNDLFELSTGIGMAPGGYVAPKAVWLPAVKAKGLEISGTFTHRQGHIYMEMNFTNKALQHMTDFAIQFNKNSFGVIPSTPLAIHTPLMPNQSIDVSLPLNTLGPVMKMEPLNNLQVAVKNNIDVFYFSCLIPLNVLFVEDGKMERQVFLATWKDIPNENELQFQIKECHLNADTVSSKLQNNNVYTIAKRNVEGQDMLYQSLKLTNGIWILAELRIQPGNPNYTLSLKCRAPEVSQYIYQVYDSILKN

[6] = yeast V-ATPase proton transport modulators, S. cerevisiae, pHLuorin, HTS validation (AID 504600; in the data active = response above about 15%;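 also: plate controls were DMSO for no effect and reference compound for full effect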); conditions: S. cerevisiae pHLuorin cytosolic pH, at 10 µM, stronger effect = higher value
[7] = tested on: anti-desmoglein-3 scFv antibody binding to human DSG3; experiment: inhibitors of anti-DSG3 scFv binding to DSG3, pilot screen, biochemical, validation compound set, bead-based, flow cytometry (AID 588368;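 active = binding below the plate cutoff, the plate median minus 3 SD, with a reading above zero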;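 also: signal is the median channel fluorescence of bead-bound GFP antibody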); conditions: Protein G beads, DSG3-Fc, scFv-GFP binding, at 10 µM, stronger effect = lower value
[8] = inhibitors of fungal efflux pumps CDR1, CDR2, MDR1, pilot screen, validation compound set, multiplex, phenotypic (AID 588506;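 active = efflux inhibition above 0.42, the validation set average plus 4 SD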;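 also: Nile Red retained in cells so higher fluorescence means more efflux inhibition; 0 = negative control wells and 1 = enniatin B 25 µM full block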); conditions: S. cerevisiae pump-expressing triplex, Nile Red efflux flow cytometry; at 10 µM; stronger effect = higher value; the pumps come from Candida albicans
[9] = target: ATP-binding cassette sub-family B member 6 (Homo sapiens) (UniProt Q9NP58); experiment: ABCB6 transporter inhibitors, pilot screen, K562-ABCB6 cells, flow cytometry, validation set (AID 588550;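 active = inhibition above the screen-wide mean plus 3 SD, about 51%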;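 also: 0% = DMSO wells and 100% = benzethonium chloride 70 µM positive control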); conditions: K562-ABCB6 porphyrin accumulation, 1 h, at 10 µM, stronger effect = higher value
Chain of ATP-binding cassette sub-family B member 6 (Homo sapiens) (Q9NP58 whole entry, looked up): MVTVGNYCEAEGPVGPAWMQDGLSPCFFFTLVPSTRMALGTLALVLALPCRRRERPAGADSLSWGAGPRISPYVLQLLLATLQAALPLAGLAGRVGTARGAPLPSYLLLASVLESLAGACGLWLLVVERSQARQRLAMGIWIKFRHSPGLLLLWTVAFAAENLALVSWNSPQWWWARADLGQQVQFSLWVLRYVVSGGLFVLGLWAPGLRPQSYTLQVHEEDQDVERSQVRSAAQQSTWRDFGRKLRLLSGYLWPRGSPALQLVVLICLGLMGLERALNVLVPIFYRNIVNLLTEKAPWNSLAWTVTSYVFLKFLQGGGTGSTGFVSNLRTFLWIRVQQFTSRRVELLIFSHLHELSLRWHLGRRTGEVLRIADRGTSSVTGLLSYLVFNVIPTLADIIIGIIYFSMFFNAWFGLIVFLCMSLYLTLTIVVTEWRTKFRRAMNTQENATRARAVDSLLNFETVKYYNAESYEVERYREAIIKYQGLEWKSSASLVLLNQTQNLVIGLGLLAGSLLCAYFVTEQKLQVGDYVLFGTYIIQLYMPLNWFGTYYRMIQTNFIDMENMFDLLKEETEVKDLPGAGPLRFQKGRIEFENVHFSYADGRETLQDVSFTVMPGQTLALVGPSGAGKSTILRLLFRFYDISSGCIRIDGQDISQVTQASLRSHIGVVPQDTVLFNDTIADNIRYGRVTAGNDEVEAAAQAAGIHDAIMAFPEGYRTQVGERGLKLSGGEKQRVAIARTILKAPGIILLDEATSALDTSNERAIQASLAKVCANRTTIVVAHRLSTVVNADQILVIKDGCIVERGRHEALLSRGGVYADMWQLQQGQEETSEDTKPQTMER

[10] = promoters of myeloid differentiation in arrested cells, primary screen, cell-based, GFP/MAC1 double positive, flow cytometry, validation set (AID 588685;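 active = differentiation response of at least 50%, scaled between solvent and reference control, from cells with both markers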;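 also: compound exposure lasts four days before antibody staining and flow analysis; 0% = DMSO wells and 100% = 5 µM fulvestrant positive control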); conditions: ER-HoxA9 marrow cells, stronger effect = higher value, normalized: vehicle 0, fulvestrant 100
[11] = LAP4-GFP expression modulators in yeast, confirmation, cell-based, second cherry pick, flow cytometry (AID 2621;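 active = GFP signal as percent of the solvent control above about 150%, meaning raised reporter expression, limit read from the data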;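 also: ratio of well median GFP fluorescence to plate DMSO mean so 100% = DMSO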); conditions: S. cerevisiae LAP4-GFP strain, 3 h, at 10 µM, stronger effect = higher value
[12] = modulators of MEP2-GFP levels in yeast, confirmation, S. cerevisiae, flow cytometry GFP, second cherry picks (AID 2622;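 active = GFP signal above 150% of the solvent control wells, that is a rise of more than half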;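 also: median channel GFP fluorescence of all gated yeast cells per well; ratio of median GFP to plate DMSO average so 100% = DMSO level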); conditions: S. cerevisiae MEP2-GFP strain, 3 h, at 10 µM, stronger effect = higher value
[13] = RPL19A-GFP modulators in TOR pathway yeast, confirmation, cell-based, S. cerevisiae, flow cytometry, second cherry pick (AID 2623;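 active = under 65% GFP response relative to DMSO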;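 also: median GFP channel fluorescence per well over the all cells gate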); conditions: S. cerevisiae RPL19A-GFP strain, 3 h, at 10 µM, stronger effect = lower value, 100% means same as DMSO wells
[14] = modulators of CIT2-GFP expression in yeast, confirmation, flow cytometry, second cherry pick, single plex (AID 2624;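 active = GFP response vs DMSO above about 150%, limit read from the data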;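 also: median green fluorescence per well over all gated yeast cells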); conditions: S. cerevisiae CIT2-GFP strain, 3 h, at 10 µM, stronger effect = higher value, DMSO control wells read 100%
[15] = AGP1-GFP expression modulators, hit retest, confirmation, cell-based, flow cytometry, S. cerevisiae, cherry pick set 2 (AID 2643);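 also: median GFP channel fluorescence over all cells without mother daughter split; sample median GFP divided by mean DMSO control so 100% equals DMSO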; conditions: S. cerevisiae AGP1-GFP strain, 3 h, at 10 µM, stronger effect = higher value
[16] = target: Beta-2 adrenergic receptor (Homo sapiens) (UniProt P07550); experiment: beta2AR agonists driving receptor internalization, pilot screen, cell-based, FAP fluorogen, flow cytometry, validation set (AID 504459;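 active = percent response above 42, roughly 3 SD of non-fluorescent test compounds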;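 also: agonist-driven loss of surface beta2AR via internalization measured by FAP dye flow cytometry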); conditions: Am2.2-beta2AR cells, FAP surface receptor flow cytometry; at 10 µM; stronger effect = higher value
Chain of Beta-2 adrenergic receptor (Homo sapiens) (P07550 whole entry, looked up): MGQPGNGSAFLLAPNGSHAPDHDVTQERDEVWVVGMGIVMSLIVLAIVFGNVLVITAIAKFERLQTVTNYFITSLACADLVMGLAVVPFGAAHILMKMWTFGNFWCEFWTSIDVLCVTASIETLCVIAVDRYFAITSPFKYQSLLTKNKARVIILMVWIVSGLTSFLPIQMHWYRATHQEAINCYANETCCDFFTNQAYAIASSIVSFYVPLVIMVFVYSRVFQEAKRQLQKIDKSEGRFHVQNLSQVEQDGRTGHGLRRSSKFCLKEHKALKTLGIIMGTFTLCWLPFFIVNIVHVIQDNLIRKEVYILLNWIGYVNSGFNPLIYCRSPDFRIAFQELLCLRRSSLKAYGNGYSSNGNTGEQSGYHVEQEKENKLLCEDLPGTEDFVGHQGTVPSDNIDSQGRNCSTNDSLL

[17] = compound autofluorescence in yeast s288c, dose response, artefact control for yeast TOR pathway GFP screen, s288c strain (AID 2757;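 active = fluorescence span over the dose series, or activity score, above about 33, limit read from the data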;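 also: thousands of bead-calibrated equivalent soluble fluorophore molecules from median cell fluorescence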); conditions: S. cerevisiae s288c, 520 nm autofluorescence, flow cytometry, 3 h; at 33 µM; stronger effect = higher value; zero means same as solvent-only cells

CCCCNC(=O)NS(=O)(=O)c1ccc(C)cc1
inactive: vesicle binding response [1] 172% | inhibition [2] 12.8% | superoxide response (% of plate) [3] 108% | aptamer binding inhibition [4] 4% | inhibition [5] -9.7% | response [6] 8.22% | binding (% of control) [7] 99% | efflux inhibition (fraction of control) [8] -0.05 | inhibition [9] 9% | differentiation response [10] -19.6%
56.1%: double positive events [1]

CC(C)[C@@H]1COC(c2cccc(C3=N[C@H](C(C)C)CO3)c2)=N1
inactive: GFP response vs DMSO [11] 99% | GFP response vs DMSO [12] 98.2% | GFP response vs DMSO [13] 101% | GFP response vs DMSO [14] 97.2% | percent response vs DMSO [15] 95.8%

CC1=C/C(=N\OS(=O)(=O)c2ccccc2)C=CC1=O
inactive: GFP response vs DMSO [11] 126% | GFP response vs DMSO [12] 145% | GFP response vs DMSO [13] 103% | GFP response vs DMSO [14] 109% | percent response vs DMSO [15] 101%

O=C(NCCN1CCOCC1)c1ccc(Cl)cc1
active: efflux inhibition (fraction of control) [8] 1.05
inactive: vesicle binding response [1] 168% | inhibition [2] -16% | aptamer binding inhibition [4] -1% | response [16] 15.8% | inhibition [5] 23.5% | response [6] -22.3% | binding (% of control) [7] 105% | inhibition [9] 14% | differentiation response [10] 15.9%
64.3%: double positive events [1]

Cc1[nH]c2ccccc2c1C(=O)CN1CCCC1
inactive: vesicle binding response [1] 26% | inhibition [2] -4.6% | aptamer binding inhibition [4] -4% | response [16] 7.28% | inhibition [5] 4.83% | response [6] -0.48% | binding (% of control) [7] 110% | efflux inhibition (fraction of control) [8] 0.24 | inhibition [9] 48% | differentiation response [10] 28.6%
61.6%: double positive events [1]

COc1ccc(-c2nc(CS(=O)(=O)CC(=O)NCc3cccc(Br)c3)c(C)o2)cc1
inactive: GFP response vs DMSO [11] 109% | GFP response vs DMSO [12] 119% | GFP response vs DMSO [13] 101% | GFP response vs DMSO [14] 113% | percent response vs DMSO [15] 99.3%

CCCn1nc(C(=O)NNC(=O)CCOc2ccccc2OCC)c2ccccc2c1=O
inactive: GFP response vs DMSO [11] 102% | GFP response vs DMSO [12] 97.8% | GFP response vs DMSO [13] 102% | GFP response vs DMSO [14] 121% | percent response vs DMSO [15] 99%

Cc1cc(C)c2nc3nc(C)cc(C)c3c(N)c2c1
inactive: GFP response vs DMSO [11] 99% | GFP response vs DMSO [12] 103% | GFP response vs DMSO [13] 76.7% | GFP response vs DMSO [14] 93.9% | percent response vs DMSO [15] 75.9%

CC(C)NC[C@@H](O)c1ccc(O)c(O)c1
inactive: vesicle binding response [1] 125% | inhibition [2] -27.9% | superoxide response (% of plate) [3] 97.4% | inhibition [5] 0.64% | response [6] 11.9% | binding (% of control) [7] 97.3% | efflux inhibition (fraction of control) [8] 0 | inhibition [9] 2% | differentiation response [10] -7.5%
58%: double positive events [1]

CCN1/C(=C/c2ccc3ccc(C)cc3[n+]2CC)Sc2ccccc21
inactive: GFP response vs DMSO [13] 136%
active: GFP response vs DMSO [11] 392% | GFP response vs DMSO [12] 1240% | GFP response vs DMSO [14] 1630% | percent response vs DMSO [15] 203%

Oc1ccc(Cl)cc1Cc1cc(Cl)ccc1O
63.4%: double positive events [1]
inactive: vesicle binding response [1] 194% | superoxide response (% of plate) [3] 110% | aptamer binding inhibition [4] 3% | response [16] 17.5% | inhibition [5] 24.9% | response [6] 0.73% | binding (% of control) [7] 108% | efflux inhibition (fraction of control) [8] -0.04 | inhibition [9] 11% | differentiation response [10] 4.2%

COc1ccc(C2(C)ON(c3ccccc3C(F)(F)F)C2=O)cc1 (stereo not given)
inactive: GFP response vs DMSO [11] 113% | GFP response vs DMSO [12] 103% | GFP response vs DMSO [13] 100% | GFP response vs DMSO [14] 100% | percent response vs DMSO [15] 101% | fluorescence change (kMESF span) [17] 0.5

CCOC(=O)c1cnc(SCC(=O)NCc2ccco2)nc1N
inactive: GFP response vs DMSO [11] 99.2% | GFP response vs DMSO [12] 97.8% | GFP response vs DMSO [13] 96.8% | GFP response vs DMSO [14] 111% | percent response vs DMSO [15] 95.9%
